According to PubChem BioAssay AID1347422 (Sanford-Burnham Center for Chemical Genomics, 2020):
In all, about 1,000 compounds were measured (“thermal shift dTm”: median about 0.19, highest 2% from about 1.7 on). For the sample, the highest values were picked, then their nearest neighbours and some compounds at random. Activity calls are given as the source filed them.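 The calls were made as follows: active = mean rise in melting temperature of at least 1 degC over same-plate control wells; inactive = below that, where a call was filed.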

Molecular target: Sulfhydryl oxidase 1 (Homo sapiens) (UniProt O00391)
Sequence (O00391 whole entry, looked up): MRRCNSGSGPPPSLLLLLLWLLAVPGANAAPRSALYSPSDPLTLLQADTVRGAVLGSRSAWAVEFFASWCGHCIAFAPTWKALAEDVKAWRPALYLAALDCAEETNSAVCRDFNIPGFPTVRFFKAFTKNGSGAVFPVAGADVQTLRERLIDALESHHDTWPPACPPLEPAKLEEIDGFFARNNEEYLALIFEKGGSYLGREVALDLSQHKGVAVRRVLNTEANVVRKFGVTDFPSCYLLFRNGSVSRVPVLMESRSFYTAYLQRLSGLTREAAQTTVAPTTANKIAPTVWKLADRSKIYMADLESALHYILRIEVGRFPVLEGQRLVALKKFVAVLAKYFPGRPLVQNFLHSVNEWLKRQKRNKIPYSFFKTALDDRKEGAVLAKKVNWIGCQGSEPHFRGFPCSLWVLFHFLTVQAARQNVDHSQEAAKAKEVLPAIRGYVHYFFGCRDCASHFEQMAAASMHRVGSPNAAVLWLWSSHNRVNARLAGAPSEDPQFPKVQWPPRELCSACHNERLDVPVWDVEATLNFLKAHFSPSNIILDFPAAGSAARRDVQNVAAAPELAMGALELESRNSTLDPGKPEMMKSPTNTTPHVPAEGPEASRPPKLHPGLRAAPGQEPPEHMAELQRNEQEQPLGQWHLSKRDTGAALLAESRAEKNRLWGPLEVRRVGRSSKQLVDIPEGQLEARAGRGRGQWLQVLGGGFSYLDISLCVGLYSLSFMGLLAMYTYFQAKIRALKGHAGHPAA
Assay: QSOX1 binders by thermal stabilization, confirmation, QSOX1 inhibitor project, biophysical, protein thermal shift, single concentration (AID 1347422);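 also: dTm is compound Tm minus mean Tm of DMSO-only wells on that plate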
Settings: recombinant hQSOX1 thermal shift, Sypro Orange, at 25 µM, stronger effect = higher value

Structure (SMILES)	thermal shift dTm
Cc1ccc(-c2cc(-c3ccc(F)cc3)n[nH]2)c(O)c1	1.84 °C (active)
COc1cc(-c2cccc(-c3ccn[nH]3)c2)ccc1NC(C)=O	0.14 °C
CC1Oc2ccc(-c3csc(NC(=O)COc4ccc(Cl)cc4)n3)cc2NC1=O (stereo not given)	-0.1 °C (inactive)
CCC(c1ccccc1)c1nnc(NC(=O)Nc2ccccc2F)s1 (stereo not given)	0.2 °C
Fc1ccc(-c2nc(-c3cccs3)c(-c3cccs3)[nH]2)cc1	3.34 °C (active)
NC(=O)c1ccc(NC(=O)C2CC2(c2ccccc2)c2ccccc2)cc1 (stereo not given)	0.19 °C
N#Cc1nc(/C=C/c2cccs2)oc1NCCc1ccccc1	-37.7 °C (inactive)
Cc1ccc(NC(=O)NCc2nc(-c3ccccc3Cl)no2)cc1	0.2 °C
CCOc1ccc(NC(=O)c2ccc(-c3csc(C)n3)cc2)cc1	0.15 °C
CC(=O)Nc1cccc(NC(=O)COc2ccc(F)cc2Cl)c1	0 °C (inactive)
O=C(NC(=S)Nc1cccc(Cl)c1N1CCOCC1)c1cccs1	-0.04 °C (inactive)
CC(=O)Nc1cccc(C(=O)Nc2ccc(Cl)cc2)c1	-7.43 °C (inactive)
CC(=O)Nc1ccc(NC(=O)CCc2nc(-c3ccccc3)no2)cc1	0.14 °C
CCOC(=O)c1sc(NC(=O)CSc2nc(SC)ns2)nc1C	0.19 °C
CC1=Nc2ccccc2/C1=C/c1c(O)n(Cc2ccco2)c(=O)[nH]c1=O	0.93 °C
COc1cccc(C(=O)Nc2nc3ccc(Cl)cc3s2)c1	0.62 °C
O=C(CCSc1nc2sc3c(c2c(=O)[nH]1)CCCC3)Nc1ccccc1	0.02 °C
Clc1cccc(-c2cn3ccccc3n2)c1	0.71 °C
Cc1ccc2sc(-c3ccc(NC(=O)CCc4ccccc4)cc3)nc2c1	0.4 °C
CCc1cc(-c2n[nH]c(C)c2Oc2ccc(F)cc2)c(O)cc1OC	0.02 °C
COc1ccc(NC(=O)CSCc2ccccc2C)cc1Cl	0.02 °C
COc1ccc(OC)c(-c2nc(NC(=O)c3ccccc3OC)sc2C)c1	-7.06 °C (inactive)

Structure (SMILES)	thermal shift dTm
COc1ccc2nc(NC(=O)c3ccc(C)o3)sc2c1	0.04 °C
CC(NS(=O)(=O)c1ccc(Cl)cc1)C1C2CC3CC(C2)CC1C3 (stereo not given)	0.05 °C
C/C=C/c1c(F)c(F)c(Oc2cccc(NC(C)=O)c2)c(F)c1F	0.63 °C
O=C(NCCC1=CCCCC1)Nc1cccc(F)c1	0.19 °C
CCC(=O)c1ccc(OCC(=O)Nc2ccc(NC(C)=O)cc2)cc1	-0.03 °C (inactive)
Cc1ccc(/C=C/C(=O)NCC(C)NC(=O)/C=C/c2ccc(C)cc2)cc1 (stereo not given)	0.45 °C
CCN(C(=O)Nc1ccc(Cl)cc1)c1nnc(-c2ccccc2)s1	0.16 °C
O=C(Nc1ccc2ncccc2c1)c1cccc([N+](=O)[O-])c1	0.53 °C
O=C(Nc1ccc(Cl)cc1)Nc1ccc(S(=O)(=O)Nc2ncccn2)cc1	1.03 °C (active)
Nc1cccc(/C=C/C(=O)c2ccccc2)c1	0.57 °C
Cc1noc(NS(=O)(=O)c2ccc(NC(=O)Nc3ccc(Cl)cc3)cc2)c1C	0.7 °C
Cc1ccc2cccc(OCCCCOc3ccccc3I)c2n1	0.77 °C
FC(F)(F)c1ccccc1NC(=S)Nc1ccc(OCc2ccccc2)cc1	0.68 °C
CCNS(=O)(=O)c1ccc(NC(=O)Nc2cc(C)ccc2OC)cc1	1.17 °C (active)
O=C(Nc1nccs1)c1cccc(NC(=O)c2cc3ccccc3o2)c1	1.07 °C (active)
O/N=C/c1cc(Cl)ccc1OCc1ccc(F)cc1	0.34 °C
C=C(C)COc1ccc(NC(=O)c2cccnc2)cc1	0.13 °C
C(=C\c1nnc(-c2ccccc2)o1)/c1cc2ccccc2o1	0.18 °C
Cc1nonc1CC(=O)N1CCc2ccc(NC(=O)Cc3ccccc3F)cc2C1	0.29 °C
Cc1ccc(Nc2nc(-c3sc(C)nc3C)cs2)nc1	0.16 °C
C=CCN1C(=O)C(c2c(C)[nH]c3ccccc23)(c2c(C)[nH]c3ccccc23)c2ccccc21	1.05 °C (active)
O=C(Nc1ccccc1C(=O)O)c1cccc(S(=O)(=O)Nc2ccccc2)c1	1.23 °C (active)

Structure (SMILES)	thermal shift dTm
CCOc1ccc(NC(=S)N2CCC(C(N)=O)CC2)cc1	-0.13 °C (inactive)
O=C(NCc1ccc(Cl)c(Cl)c1)c1ccc(Br)cc1	-0.13 °C (inactive)
NC(=O)c1cn(-c2ccccc2)nc1-c1ccc(-c2ccccc2)cc1	0.07 °C
O=C(Nc1cccc(Cl)c1)N1CCC(C(O)(c2ccccc2)c2ccccc2)CC1	0.21 °C
O=C(Nc1ccc(C(F)(F)F)cc1Cl)c1cc([N+](=O)[O-])[nH]n1	1.73 °C (active)
CCN(CC)C(=O)c1cccc(NC(=O)Nc2ccc(Cl)cc2)c1	0.23 °C
CCc1c(C(=O)Nc2ccc3[nH]ncc3c2)csc1C	0.29 °C
O=C(NC1CC(=O)N(Cc2cccc3ccccc23)C1)C(=O)c1ccccc1 (stereo not given)	0.23 °C
COc1ccc(CCC(=O)Nc2nc3ccc(S(C)(=O)=O)cc3s2)cc1	0.35 °C
Cc1cccc(C(=O)Nc2cccc(-c3csc(C)n3)c2)c1	1.13 °C (active)
O=C(Nc1nccs1)c1ccc(-c2cccc(Cl)c2Cl)o1	0.19 °C
CCOc1ccc(NC(=O)Nc2cc(C)ccc2OC)cc1	0.34 °C
CCCc1cc(C(=O)Nc2ccc3[nH]ncc3c2)cs1	2.61 °C (active)
COc1ccc2[nH]cc(CCNC(=O)c3cccc(Cl)c3)c2c1	1.74 °C (active)
O=C(NCCO)Nc1ccc(Cl)c(Cl)c1	0 °C (inactive)
c1csc(-c2nc(-c3cccs3)c(-c3cccs3)[nH]2)c1	0.06 °C
O=C(c1ccncc1)c1ccc(NC(=O)c2cccs2)cc1	0.05 °C
Cc1ccc(-c2noc(CNC(=O)c3ccc4ccccc4c3)n2)cc1	-0.08 °C (inactive)
CN(C(=O)Nc1ccc(F)cc1)c1ccccc1	-1.43 °C (inactive)
Cc1ccc(S(=O)(=O)Nc2cccc(NC(=O)c3cccs3)c2)cc1	0.48 °C
COc1ccc(-c2cc(C(F)(F)F)nc(NCc3cccs3)n2)cc1OC	0.11 °C
O=C(Nc1cccc(OCc2ccccc2)c1)c1ccco1	0.23 °C

Structure (SMILES)	thermal shift dTm
CC(=O)c1sc(Nc2ccc(Oc3ccccc3)cc2)nc1C	0.15 °C
COc1ccc2[nH]cc(CCNC(=O)c3ccc(OC(C)=O)cc3)c2c1	0.81 °C
CCc1ccc(NC(=O)COc2ccccc2F)cc1	0.24 °C
Cc1ccccc1OCc1nc(-c2cccc(NC(=O)c3ccco3)c2)no1	0.57 °C
CCOc1ccccc1C1C(C#N)=C(N)Oc2cc(N(C)C)ccc21 (stereo not given)	0.29 °C
CCN(CC)c1ccc2cc(-c3nc4ccccc4o3)c(=O)oc2c1	0.15 °C
COc1ccc(S(=O)(=O)NC(C)C2C3CC4CC(C3)CC2C4)cc1 (stereo not given)	-0.18 °C (inactive)
Cc1sc(NC(=O)C#Cc2ccccc2)c(C(N)=O)c1C	0.33 °C
COc1ccc(C(=O)Nc2nc(-c3cc(OC)ccc3OC)c(C)s2)cc1	2.73 °C (active)
Cc1ccc(O)c(-c2cc(-c3ccccc3)n[nH]2)c1	0.01 °C
CCCC(=O)NC(c1ccccc1OC)c1c(OC(=O)COc2ccccc2)ccc2ccccc12 (stereo not given)	-0.13 °C (inactive)
Cc1[nH]nc(-c2ccc(O)c(O)c2O)c1Oc1ccc(F)cc1	-5.32 °C (inactive)
COc1ccc(Cl)cc1NC(=S)Nc1c(C)nn(Cc2c(F)cccc2Cl)c1C	0.81 °C
Cc1cnc(CNCc2ccccc2OCC(O)CN(C)C2CCCCC2)cn1 (stereo not given)	0.14 °C
NC(=O)c1ccc(NC(=O)c2cccc(C(F)(F)F)c2)cc1	0.7 °C
O=C(/C=C/c1ccco1)NCc1cccc(CNC(=O)/C=C/c2ccco2)c1	1.04 °C (active)
COc1ccc(Cl)cc1Nc1nc(-c2ccccn2)cs1	0.1 °C
CC(=O)Nc1cccc(NC(=O)c2cccc(NC(=O)c3ccco3)c2)c1	0.37 °C
O=C(/C=C/c1ccc(F)cc1)Nc1ccncc1	0.57 °C
Cc1cc(C)nc(NS(=O)(=O)c2ccc(NC(=O)c3cccs3)cc2)n1	2.92 °C (active)
CCOc1ccc(C(=O)Nc2cccc(-c3csc(C)n3)c2)cc1	-0.65 °C (inactive)
CCOc1ccc(NC(=O)Nc2cnccn2)cc1	0.09 °C

Structure (SMILES)	thermal shift dTm
Cc1nc(NC(=O)c2ccc(Br)s2)sc1C	0.27 °C
CC(=O)Nc1ccc(NC(=O)c2cc3ccccc3o2)cc1	1.73 °C (active)
O=S1(=O)CC2C(C1)N(c1cccc(C(F)(F)F)c1)C(=S)N2c1ccccc1 (stereo not given)	-0.16 °C (inactive)
CC(NC(=O)c1ccc(-c2cc(Cl)ccc2Cl)o1)c1ccccc1 (stereo not given)	0.07 °C
CCCOC(=O)c1c(NC(=O)C2CC=CCC2C(=O)O)sc(C)c1-c1ccc(F)cc1 (stereo not given)	0.77 °C
Cc1cc(NC(=O)c2ccccn2)ccc1NC(=O)c1cc2ccccc2o1	0.19 °C
CCc1ccc(NC(=O)Nc2cc(F)ccc2F)cc1	-15.7 °C (inactive)
Oc1ccccc1C=Nc1ccc(Cc2ccc(N=Cc3ccccc3O)c(O)c2)cc1O	0.01 °C
O=S(=O)(NCCC1=CCCCC1)c1ccc(Cl)s1	0.17 °C
CCOc1ccc(NC(=O)Nc2cc(OC)c(OC)c(OC)c2)cc1	1.64 °C (active)
Cc1cccc(Nc2nc3ccc(C)cc3n3cnnc23)c1	0.19 °C
O=C(/C=C/c1ccc(Cl)cc1)Nc1cccnc1	2.02 °C (active)
O=C(Nc1cccc(-c2ccco2)c1)C1CCN(C(=O)CCc2ccco2)CC1	1.03 °C (active)
CCOc1ccc(NC(=O)Nc2cc(C)ccc2F)cc1	2.42 °C (active)
Cc1ccc2[nH]cc(CCNC(=O)c3ccccc3Cl)c2c1	-0.13 °C (inactive)
OCc1ccc(OCc2ccc(F)cc2)c(Br)c1	0.58 °C
O=C(Nc1cccc(NC(=O)c2ccco2)c1)c1cccc(F)c1	1.39 °C (active)
COC(=O)c1cccc(NC(=O)c2ccc(Cl)s2)c1	0.04 °C
CCSC1=N/C(=C\c2ccc(-c3cccc(Cl)c3)o2)C(=O)S1	0.25 °C
CCOc1ccc(NC(=O)Nc2cc(F)ccc2C)cc1	2.14 °C (active)
Cc1ccc(-c2n[nH]c(-c3ccncc3)n2)cc1	0 °C
O=c1c2ccccc2ncn1CCCOc1ccc2ccccc2c1Br	0.11 °C
